The text below walks through data of PubChem BioAssay (Tox21).

Results filed as inconclusive are left out. Values without a mark were called inactive. Active and inactive are the calls of the source. Unless noted, calls come from the whole dose curve; as a rule, active = well fitted cell-killing curve with a large enough effect in the repeat runs; inconclusive = weak or mixed curves, or effect the other way; inactive = flat fitted curve, though single readings scatter.
% is set by controls: 0 for no effect and ±100 for the full control effect; potency is the fitted concentration of half-maximal effect.

Tested on in one experiment: not listed separately
The experiment in a line: qHTS assay to identify small molecule that activate the aryl hydrocarbon receptor (AhR) signaling pathway - cell viability counter screen (AID 743086).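 For viability change, negative = cytotoxic: HepG2 liver cells carrying the AhR DRE luciferase reporter.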 Note: nearly all actives have a fitted effect of over 45% in size. The settings on record: HepG2-AhR-luc viability, CellTiter-Fluor, 24 h; series mostly up to 70.3 µM; viability change, negative = cytotoxic: at the top concentration. An outline of the steps: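 HepG2-AhR-luc (HG2L7.5c1) cells, 4000/well, were preincubated 5 h at 37C, exposed to compound in qHTS format for 24 hr at 37C, then given CellTiter-Fluor for 30 min; viability was read as fluorescence in the reporter wells.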
(In qHTS, concentration-response curves come from the screen itself.)
Regarding `CC(C)=CCN1CC[C@]2(C)c3cc(O)ccc3C[C@H]1[C@H]2C`, the “viability change, negative = cytotoxic” value is -16.7%.
As to `CN[C@@]1(c2ccccc2Cl)CCCCC1=O`, the “viability change, negative = cytotoxic” value is 1.99%.
Still for that read-out and setting: in the case of `CCNC1(c2cccs2)CCCCC1=O` (stereo not drawn) it was 1.45% [at 32.5 µM]; in that of `CNC(C)CC1CCCCC1` (stereo not drawn), 2.5%.
As to `CCC1(c2ccccc2)C(=O)NC(=O)N(C)C1=O` (stereo not drawn), the “viability change, negative = cytotoxic” value was 6.75%.
For the molecule `COc1cc([C@@H]2c3cc4c(cc3[C@@H](O)[C@H]3COC(=O)[C@H]23)OCO4)cc(OC)c1O`, the Potency was 29.8 µM (active).
Turning to `CN1CC[C@@]23CCCC[C@@H]2[C@@H]1Cc1ccc(O)cc13`, the “viability change, negative = cytotoxic” value is -7.07%.
On to `CNC(C)Cc1ccccc1` (stereo not drawn), for which the “viability change, negative = cytotoxic” value is 27.3%.
Turning to `CN[C@@H](C)Cc1ccccc1`, the “viability change, negative = cytotoxic” value is -4.28%.
Take `CCCCNC(C)(C)[P+](=O)O`: the “viability change, negative = cytotoxic” value is -0.726%.
Take `O=C1C[C@@H]2OCC=C3CN4CC[C@]56c7ccccc7N1[C@H]5[C@H]2[C@H]3C[C@H]46` (tested in a mixture with another compound): the Potency result is “inactive”.
`C/C=C(\CC)C(=O)NC(N)=O`: the “viability change, negative = cytotoxic” value was 10.2%.
For `C[C@]12CCC(=O)C[C@@H]1CC[C@@H]1[C@@H]2CC[C@@]2(C)[C@H]1CC[C@]2(C)O`, the “viability change, negative = cytotoxic” value is 0.385%.
For `Cc1nnc2n1-c1ccc(Cl)cc1C(c1ccccc1)=NC2`, the “viability change, negative = cytotoxic” value is -1.9%.
With `N#CC(C#N)=Cc1cc(O)c(O)c(O)c1`, the Potency was 13.3 µM (active).
On to `CCCSc1cc(OC)c(CCN)cc1OC`, for which the Potency was 32.5 µM (active).
`O=C(O)CCCO`: the “viability change, negative = cytotoxic” value was -0.437% [at 95 µM].
The same measure, in the same setting: in the case of `Oc1ccc2c3c1O[C@H]1[C@@H](O)C=C[C@H]4[C@H](C2)NCC[C@@]341` it was -14.8%; in that of `O=P1(N(CCCl)CCCl)NC(OO)CCO1` (stereo not drawn), -2.29%.
`COC(=O)[C@H]1[C@@H](OC(=O)c2ccccc2)C[C@@H]2CC[C@H]1N2C`: the “viability change, negative = cytotoxic” value was 7.7%.
In the case of `O=C1CN=C(c2ccccc2)c2cc(Cl)ccc2N1`, the “viability change, negative = cytotoxic” value was -2.43%.
`C=C[C@H]1CN2CC[C@H]1C[C@H]2[C@H](OC(=O)OCC)c1ccnc2ccc(OC)cc12`: the “viability change, negative = cytotoxic” value is -2.98%.
In the case of `C[C@]12CC[C@H]3[C@@H](CCC4=C(Cl)C(=O)CC[C@@]43C)[C@@H]1CC[C@@H]2O`, the “viability change, negative = cytotoxic” value is -4.06%.
Regarding `Clc1ccc(C(Cn2ccnc2)OCc2csc3c(Cl)cccc23)c(Cl)c1` (stereo not drawn), the “viability change, negative = cytotoxic” value is -2.18% [at 32.5 µM].
Turning to `C[C@@H]1[C@@H]2Cc3ccc(O)cc3[C@@]1(C)CCN2CC1CC1`, the “viability change, negative = cytotoxic” value was -10.6%.
Regarding `C[C@@H]1[C@H]2Cc3ccc(O)cc3[C@]1(C)CCN2C`, the “viability change, negative = cytotoxic” value was -0.373% [at 95 µM].
As to `[H+].[H+].[Hg+2].[O-]B([O-])[O-].[c-]1ccccc1`, the Potency was 21.1 µM (active).
Consider `C=CCC1([C@@H](C)CCC)C(=O)NC(=O)NC1=O`, for which the “viability change, negative = cytotoxic” value was -6.99%.
As to `c1ccc2c(c1)Sc1ccccc1N2C[C@@H]1CN2CCC1CC2`, the “viability change, negative = cytotoxic” value is 18.2%.
As to `CC[C@H]1[C@@H]2C[C@H]3[C@@H]4N(C)c5ccccc5[C@]45C[C@@H](C2[C@H]5O)N3[C@@H]1O` (stereo partly drawn), the “viability change, negative = cytotoxic” value is 8.19% [at 32.5 µM].
Consider `CC(N)Cc1ccc2c(c1)OCO2` (stereo not drawn), for which the “viability change, negative = cytotoxic” value is 17%.
Turning to `CN1c2ccccc2C(NCCCCCCC(=O)O)c2ccc(Cl)cc2S1(=O)=O` (stereo not drawn), the “viability change, negative = cytotoxic” value is -29.6%.
Same read-out and setting: in the case of `CN[C@]1(c2ccccc2Cl)CCCCC1=O` it was 25.5%; in that of `C[C@]12CC[C@@H]3c4ccc(OC(=O)N(CCCl)CCCl)cc4CC[C@H]3[C@@H]1CC[C@@H]2OP(=O)(O)O`, -3.99%; in that of `CC(=O)[C@@]1(O)CC[C@H]2[C@@H]3CCC4=CC(=O)CC[C@]4(C)C3(F)[C@@H](O)C[C@@]21C` (stereo partly drawn), 24.3%.

Another experiment deals with Peroxisome proliferator-activated receptor gamma (Homo sapiens) (UniProt P37231). Nature of the experiment: qHTS assay to identify small molecule agonists of the peroxisome proliferator-activated receptor gamma (PPARg) signaling pathway (AID 743094; active = well fitted activation curve with a large enough effect in the signal ratio in the repeat runs, not every such curve was filed as active; the % refers to the signal ratio). The settings on record: HEK293H PPARg-UAS-bla, beta-lactamase FRET ratio, 17 h; series mostly up to 57 µM; activation: at the top concentration. The method, boiled down: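 HEK293H PPARg-bla cells, 5 h settle at 37C/5% CO2; compound (DMSO) 17 h, 37C; B/G FRET substrate 1 h RT; fluorescence intensity read-out. qHTS format.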
Chain of Peroxisome proliferator-activated receptor gamma (Homo sapiens) (P37231 whole entry, looked up): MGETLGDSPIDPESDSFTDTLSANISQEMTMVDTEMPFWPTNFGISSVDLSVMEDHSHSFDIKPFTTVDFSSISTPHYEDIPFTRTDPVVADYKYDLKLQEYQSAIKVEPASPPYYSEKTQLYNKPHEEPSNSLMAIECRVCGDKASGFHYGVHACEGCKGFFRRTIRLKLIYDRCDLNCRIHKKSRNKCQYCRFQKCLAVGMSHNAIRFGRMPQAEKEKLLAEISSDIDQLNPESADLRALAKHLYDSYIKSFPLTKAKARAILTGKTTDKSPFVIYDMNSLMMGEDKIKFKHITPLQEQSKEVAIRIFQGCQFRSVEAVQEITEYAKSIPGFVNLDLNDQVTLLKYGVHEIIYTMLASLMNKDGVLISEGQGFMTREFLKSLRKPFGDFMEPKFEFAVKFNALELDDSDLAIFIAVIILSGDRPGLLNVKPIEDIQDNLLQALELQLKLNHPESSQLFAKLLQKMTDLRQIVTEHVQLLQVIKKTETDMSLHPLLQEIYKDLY
In the case of `CC(C)=CCN1CC[C@]2(C)c3cc(O)ccc3C[C@H]1[C@H]2C`, the “activation” value was -9.45%.
Still for that read-out and setting: in the case of `CN[C@@]1(c2ccccc2Cl)CCCCC1=O` it was -2.73%; in that of `CCNC1(c2cccs2)CCCCC1=O` (stereo not drawn), 0% [at 26.2 µM]; in that of `CNC(C)CC1CCCCC1` (stereo not drawn), -6.78%.
As for `CCC1(c2ccccc2)C(=O)NC(=O)N(C)C1=O` (stereo not drawn), the “activation” value is -0.728%.
Take `CN1CC[C@@]23CCCC[C@@H]2[C@@H]1Cc1ccc(O)cc13`: the “activation” value is -6.33%.
On the same count and under the same terms, as for `CCCCNC(C)(C)[P+](=O)O`, the figure is 1.75%; as for `C/C=C(\CC)C(=O)NC(N)=O`, 1.08%.
For the molecule `C[C@]12CCC(=O)C[C@@H]1CC[C@@H]1[C@@H]2CC[C@@]2(C)[C@H]1CC[C@]2(C)O`, the “activation” value was -1.77%.
For `N#CC(C#N)=Cc1cc(O)c(O)c(O)c1`, the “activation” value was -4.38%.
For the molecule `CCCSc1cc(OC)c(CCN)cc1OC`, the “activation” value is -2.98% [at 78.9 µM].
Take `O=C(O)CCCO`: the “activation” value is 0.0984% [at 78.9 µM].
Turning to `O=P1(N(CCCl)CCCl)NC(OO)CCO1` (stereo not drawn), the “activation” value was 1.71%.
Consider `COC(=O)[C@H]1[C@@H](OC(=O)c2ccccc2)C[C@@H]2CC[C@H]1N2C`, for which the “activation” value is 1.66%.
As to `O=C1CN=C(c2ccccc2)c2cc(Cl)ccc2N1`, the “activation” value is -3.65%.
With `C=C[C@H]1CN2CC[C@H]1C[C@H]2[C@H](OC(=O)OCC)c1ccnc2ccc(OC)cc12`, the “activation” value was -6.48%.
Regarding `C[C@]12CC[C@H]3[C@@H](CCC4=C(Cl)C(=O)CC[C@@]43C)[C@@H]1CC[C@@H]2O`, the “activation” value is -5.8%.
Take `Clc1ccc(C(Cn2ccnc2)OCc2csc3c(Cl)cccc23)c(Cl)c1` (stereo not drawn): the “activation” value is 6.82% [at 26.2 µM].
Turning to `C[C@@H]1[C@@H]2Cc3ccc(O)cc3[C@@]1(C)CCN2CC1CC1`, the “activation” value was -4.57%.
`[H+].[H+].[Hg+2].[O-]B([O-])[O-].[c-]1ccccc1`: the Potency was 19 µM (active).
Consider `C=CCC1([C@@H](C)CCC)C(=O)NC(=O)NC1=O`, for which the “activation” value was -5.89%.
Turning to `c1ccc2c(c1)Sc1ccccc1N2C[C@@H]1CN2CCC1CC2`, the “activation” value is -6.82%.
For `CC[C@H]1[C@@H]2C[C@H]3[C@@H]4N(C)c5ccccc5[C@]45C[C@@H](C2[C@H]5O)N3[C@@H]1O` (stereo partly drawn), the “activation” value was -2.31% [at 26.2 µM].
`CC(N)Cc1ccc2c(c1)OCO2` (stereo not drawn): the “activation” value is 0.397%.
On the same count and under the same terms, in the case of `CN1c2ccccc2C(NCCCCCCC(=O)O)c2ccc(Cl)cc2S1(=O)=O` (stereo not drawn) it was 6.19%.
`CN[C@]1(c2ccccc2Cl)CCCCC1=O`: the “activation” value was -12.9%.
As for `C[C@]12CC[C@@H]3c4ccc(OC(=O)N(CCCl)CCCl)cc4CC[C@H]3[C@@H]1CC[C@@H]2OP(=O)(O)O`, the Potency entry was “inactive”.
Consider `CC(=O)[C@@]1(O)CC[C@H]2[C@@H]3CCC4=CC(=O)CC[C@]4(C)C3(F)[C@@H](O)C[C@@]21C` (stereo partly drawn), for which the “activation” value is -0.049%.
